40 compounds from PubChem BioAssay (NCI) can be followed below.

The panel holds about 83,000 compounds, 20% with a hit somewhere; the sample as a whole holds those more often.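 Plates (96-well) were seeded with cells, treated with compound at one concentration, and incubated for 48 hours before percent growth was determined.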 Calls of active or inactive are those of the source.

The subject of this assay is T-47D breast. Nature of the assay: NCI-60 one-dose screen, 48 h (100 = growth as untreated, 0 = no growth, -100 = all killed). To be noted: 10 µM unless noted. The protocol: Growth inhibition of the T-47D human tumor cell line is measured as a screen for anti-cancer activity. Cells are grown in 96 well plates and exposed to the test compound for 48 hours. Compounds are tested at a single concentration, which is 10^-5 M for most compounds. The reported endpoint is percent growth (GI% or GIPRCNT), where numbers from 0 - 100% represent growth inhibition, and numbers from -100% - 0 represent cell death. For example, a value of 40 represents 60% growth inhibition. A value of 0 means no net growth occurred over the course of the experiment. A value of -40 indicates 40% of cells at the beginning of the experiment died by the end of the experiment. A value of -100 means all cells are dead at the end of the experiment.
NCI-60 Human Tumor Cell Lines Screen was performed using the standard one-dose NCI protocol, which is described in more detail at https://dtp.cancer.gov/discovery_development/nci-60/default.htm.
Compounds with GIPRCNT values below 10 were considered active. Activity score was based on GIPRCNT using the following formula: […]
Score is 0 for GIPRCNT values of 100 or above, 50 for GIPRCNT values of 0, and 100 for GIPRCNT values of -100.
On to `O=c1oc2ccccc2cc1-c1nn(-c2ccccc2)cc1-c1nn[nH]n1`, for which the growth is 100% (inactive). Take `O=C(CN1C(=O)S/C(=C\C(Cl)=C\c2ccccc2)C1=O)NC1CCS(=O)(=O)C1` (stereo not given): the growth is 15.7% (inactive).

As to `Cc1ccc(S(=O)(=O)N2CCCN(c3nc(-c4ccccc4)nc4nc(-c5ccccc5)oc34)CC2)cc1`, the growth was 90.8% (inactive).

Regarding `COC(=O)c1c2c(c(C)[n+]([O-])c1C)C(=O)C(NCc1ccccc1)=CC2=O`, the growth was 5.63% (active). Regarding `COC(=O)[C@@]1(C)CC[C@]2(C)CC[C@]3(C)C4=CC=C5C(=CC(=O)C(O)=C5C)[C@]4(C)[C@@H](O)C[C@@]3(C)[C@@H]2C1`, the growth was -13.7% (active). `Cc1cc(=O)oc2cc(Oc3nc(Br)cn4c(Br)cnc34)ccc12`: the growth was 53.7% (inactive). For `O=C(c1ccc(Br)cc1)C(Br)C(c1ccc(Cl)cc1)C(c1ccccc1)[N+](=O)[O-]` (stereo not given), the growth is 76.9% (inactive). On to `COCCn1cc(-c2nc(-c3c[nH]c4ncccc34)cs2)c2ccccc21`, for which the growth is 4.79% (active). With `COc1ccc(NC(=O)c2ccc(Nc3ncnc4c3cnn4-c3cccc(F)c3)cc2)cc1`, the growth was 96.1% (inactive).

Take `CCCn1c(=S)sc2c(NNC(C)=O)nc(C)nc21`: the growth is 78.9% (inactive).

As for `O=C(OCc1ccc2c(Cl)cc(Cl)c(O)c2n1)N1CCN(C(=O)c2cc3ccccc3[nH]2)CC1`, the growth was 23.5% (inactive). The same measure for `CCOC(=O)CNC1=C(Cl)C(=O)N(Cc2ccc(Cl)cc2)C1=O`: 93.3% (inactive); for `Cc1ccc2c(c1)sc1nc(-c3c[nH]c4ccccc34)c(Nc3ccccc3)n12`: 96% (inactive); for `CN1C(=O)/C(=C/c2ccc(C(=O)Nc3ncc(Cc4cc(Cl)ccc4Cl)s3)cc2)SC1=S`: 59.8% (inactive). On to `Fc1ccc2[nH]cc(-c3nc(-c4c[nH]c5c(Cl)nccc45)cs3)c2c1`, for which the growth was 35.1% (inactive). Turning to `CC(C)(C)OC(=O)CN1CCc2c(sc3ncnc(N4CCN(c5ccc(F)cc5)CC4)c23)C1`, the growth was 63.9% (inactive). Regarding `COC1C(O)CC(OC2CC(OC3CC(O[C@@H]4C(=O)c5c(cc6cc(OC7CC(OC8CC(O)C(O)C(C)O8)C(O)C(C)O7)c(C)c(O)c6c5O)CC4[C@H](OC)C(=O)C(C)=O)OC(C)C3O)OC(C)C2O)OC1C` (stereo not given in full), the growth was -4.93% (active). The same measure for `Nc1ncccc1O`: 96.2% (inactive); for `CCOC(=O)NCCCC(=O)NCCc1ccccc1`: 100% (inactive). As to `CC[C@@H](C(=O)[C@@H](C)[C@@H](O)[C@H](C)[C@@H]1O[C@@H]([C@@H](CC)C(=O)ONC(=O)c2ccccc2O)CC[C@@H]1C)C1O[C@]2(C=CC(=O)[C@]3(CC[C@@](C)([C@H]4CC[C@](O)(CC)[C@H](C)O4)O3)O2)[C@H](C)C[C@@H]1C` (stereo not given in full), the growth was 12.4% (inactive). Consider `COC(=O)[C@@]12CC=C(C)[C@]3(C[C@H](c4ccoc4)OC3=O)[C@H]1C=C[C@@H](O)[C@@]2(O)C(=O)OC`, for which the growth was 110% (inactive).

With `CC(=O)c1sc(-c2ccc(F)cc2)cc1O`, the growth was 98.4% (inactive). On to `Cc1c(O)cc(-c2cnc(N/N=C/c3ccccc3)s2)c(O)c1C`, for which the growth is 29.7% (inactive). In the case of `C=C1C(=O)O[C@H]2[C@H]1CC/C(COC(=O)/C=C\C(=O)NCc1ccc(Cn3c(=O)sn(CCCCl)c3=O)cc1)=C\CC[C@@]1(C)O[C@@H]21`, the growth was 61.5% (inactive).

With `O=C(C[C@]1(O)C(=O)Nc2ccc(Br)cc21)c1ccco1`, the growth was 104% (inactive).

For `CN(C)C1CN(C(=O)c2cc(-c3ccc4ncnc(N5CCc6cc(F)c(Cl)cc65)c4c3)cnc2N)C1`, the growth is 4.73% (active). `COc1ccc(-c2cc(-c3cc(OC)ccc3OC)nc(SCC(C)=O)c2C#N)cc1`: the growth was 57.9% (inactive). Take `COc1ccc2c(c1)C(C)Cc1c(ncnc1-n1cnc3cc(C)ccc31)N2C` (stereo not given): the growth was 44.6% (inactive). With `C=CCN=c1sc(-c2ccc3ccccc3c2)cn1NC(=O)c1cc2ccc1CCc1ccc(cc1)CC2`, the growth is 20.8% (inactive). In the case of `C=C(C)[C@@H]1CC[C@]2(C)[C@H](C=CC3=C4C[C@@](C)(CO)CC[C@]4(C)CC[C@]32C)[C@@]1(C)CCCN`, the growth is -43.7% (active). In the case of `N#Cc1c(-c2ccccc2)nc2c(c(-c3ccc(Cl)cc3)nn2-c2ccccc2)c1-c1ccc([N+](=O)[O-])cc1`, the growth was 90.2% (inactive).

As for `CC1(/C=C/c2ccc(-c3ccccc3)cc2)CCn2cnc3ncnc(c32)N1O` (stereo not given), the growth was 37.8% (inactive). Regarding `Cn1cc(-c2nonc2-c2c[nH]c3ccccc23)c2cc(Br)ccc21`, the growth was 14.5% (inactive). For the compound `CCCC(=O)NC(c1ccc2c(c1)OCO2)c1cc(Cl)c2cccnc2c1O` (stereo not given), the growth was 23% (inactive). For the compound `c1cc(OCCN2CCCC2)ccc1CNc1ccc2nc(CCC3CCCCC3)[nH]c2c1`, the growth was -11.5% (active). For `COc1cc(Cc2cc(OC)c(O)c(OC)c2)cc(OC)c1O`, the growth is 109% (inactive). As for `COc1ccc(N/N=C/c2cn(-c3ccc(C(=O)O)cc3)nc2-c2cc3ccccc3oc2=O)cc1`, the figure is 49.6% (inactive). `O=C(NCCN1CCOCC1)OCc1ccc2c(Cl)cc(Cl)c(O)c2n1`: the growth is 74.8% (inactive). Consider `c1csc(-c2cn3nc(-c4c[nH]c5ccccc45)sc3n2)c1`, for which the growth is 23.9% (inactive). Take `N#Cc1c(-c2ccccc2)nc2c(c(-c3ccccc3)nn2-c2ccccc2)c1-c1ccc(N2CCCCC2)cc1`: the growth was 94.5% (inactive).
